From publication PMC7862700, “An all-to-all approach to the identification of sequence-specific readers for epigenetic DNA modifications on cytosine”

Columns and labels:
Experiment in all cases: DAPPL (digital affinity profiling via proximity ligation, sequencing); 10 mM Tris-HCl pH 7.5, 50 mM NaCl, 1 mM DTT, 4% glycerol, room temperature, 30 min; GST-TFs on glutathione beads, 16-mer random dsDNA library, 0.1% formaldehyde crosslink after washing; high values mean tight binding
Details in all cases: protein: recombinant; tags: N-terminal GST; dsDNA, one strand shown
[1] = molecular target: T1, GABPA (Homo sapiens, UniProt Q06546 1-454)
T1 sequence: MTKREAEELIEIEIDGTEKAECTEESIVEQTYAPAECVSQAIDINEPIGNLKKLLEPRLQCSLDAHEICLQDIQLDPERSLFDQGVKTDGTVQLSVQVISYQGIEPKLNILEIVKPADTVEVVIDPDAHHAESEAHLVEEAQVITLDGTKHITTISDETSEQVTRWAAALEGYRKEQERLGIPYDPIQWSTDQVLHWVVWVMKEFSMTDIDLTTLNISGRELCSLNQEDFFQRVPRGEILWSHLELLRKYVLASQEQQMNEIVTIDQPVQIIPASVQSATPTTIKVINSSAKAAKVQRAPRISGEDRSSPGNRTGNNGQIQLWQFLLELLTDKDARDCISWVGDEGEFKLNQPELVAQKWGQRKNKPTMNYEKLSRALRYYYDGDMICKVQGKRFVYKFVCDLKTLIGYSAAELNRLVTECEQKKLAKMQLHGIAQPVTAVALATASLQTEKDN
Procedure, shortened: (§1)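 GST fusions of human transcription factors were expressed in yeast and captured with glutathione beads. Once given DNA barcodes and pooled alongside a tag-only sample, they were incubated for 30 min at room temperature with 200 nmole of a random double-stranded 16-mer DNA library in Tris/NaCl/DTT/glycerol buffer, then washed, crosslinked (0.1% formaldehyde), proximity-ligated, PCR-amplified and sequenced on an Illumina NextSeq500. The binding signal of each hexamer is its read frequency for a factor divided by its frequency for the tag-only sample.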

[2] = molecular target: T2, ELK3 (Homo sapiens, UniProt P41970 1-407)
T2 sequence: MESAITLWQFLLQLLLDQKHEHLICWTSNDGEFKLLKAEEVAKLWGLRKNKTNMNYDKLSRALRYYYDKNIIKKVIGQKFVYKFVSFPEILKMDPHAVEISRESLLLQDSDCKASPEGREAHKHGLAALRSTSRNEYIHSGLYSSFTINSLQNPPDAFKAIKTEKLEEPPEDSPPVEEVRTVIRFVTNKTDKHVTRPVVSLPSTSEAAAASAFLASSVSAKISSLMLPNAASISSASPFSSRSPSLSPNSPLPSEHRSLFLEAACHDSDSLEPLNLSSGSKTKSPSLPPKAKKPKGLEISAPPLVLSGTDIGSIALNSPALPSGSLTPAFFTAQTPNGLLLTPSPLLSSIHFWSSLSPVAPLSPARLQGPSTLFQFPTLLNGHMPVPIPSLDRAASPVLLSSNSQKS
Procedure, shortened: as §1

[3] = molecular target: ETV5 (Homo sapiens, UniProt P41161 1-510)
Procedure, shortened: as §1

[4] = molecular target: ETV1 (Homo sapiens, UniProt P50549 1-477)
Procedure, shortened: as §1

[5] = molecular target: T3, ERF (Homo sapiens, UniProt P50548 1-548)
T3 sequence: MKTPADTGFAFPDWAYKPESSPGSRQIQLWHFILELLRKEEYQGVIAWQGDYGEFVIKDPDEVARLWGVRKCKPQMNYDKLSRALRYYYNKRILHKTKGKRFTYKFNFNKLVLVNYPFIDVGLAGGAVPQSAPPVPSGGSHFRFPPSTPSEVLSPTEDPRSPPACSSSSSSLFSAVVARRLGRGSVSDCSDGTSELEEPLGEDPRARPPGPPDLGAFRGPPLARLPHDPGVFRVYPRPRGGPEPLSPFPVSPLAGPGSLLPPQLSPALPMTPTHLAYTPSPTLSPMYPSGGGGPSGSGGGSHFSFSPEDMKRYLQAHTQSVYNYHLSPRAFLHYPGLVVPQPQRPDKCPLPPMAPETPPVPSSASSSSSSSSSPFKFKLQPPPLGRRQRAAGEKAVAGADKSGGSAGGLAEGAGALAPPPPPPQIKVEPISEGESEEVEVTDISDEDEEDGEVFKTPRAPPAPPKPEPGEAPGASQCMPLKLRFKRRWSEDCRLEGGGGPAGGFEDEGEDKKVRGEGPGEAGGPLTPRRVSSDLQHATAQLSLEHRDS
Procedure, shortened: as §1

[6] = molecular target: T4, ETS2 (Homo sapiens, UniProt P15036 1-469)
T4 sequence: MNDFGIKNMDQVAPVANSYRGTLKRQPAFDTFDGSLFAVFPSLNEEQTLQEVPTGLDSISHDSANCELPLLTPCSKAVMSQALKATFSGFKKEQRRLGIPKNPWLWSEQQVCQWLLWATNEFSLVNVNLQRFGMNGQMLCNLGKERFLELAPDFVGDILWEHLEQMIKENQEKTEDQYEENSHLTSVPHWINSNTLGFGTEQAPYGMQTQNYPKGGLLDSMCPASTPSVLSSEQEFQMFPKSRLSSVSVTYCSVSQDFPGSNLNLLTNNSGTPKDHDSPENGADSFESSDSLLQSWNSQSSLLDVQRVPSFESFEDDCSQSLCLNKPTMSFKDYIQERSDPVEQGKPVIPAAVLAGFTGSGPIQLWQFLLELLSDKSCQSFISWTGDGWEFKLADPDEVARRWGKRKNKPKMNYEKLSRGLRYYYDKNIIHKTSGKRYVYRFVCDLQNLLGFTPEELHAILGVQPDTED
Procedure, shortened: as §1

[7] = molecular target: T5, ELK1 (Homo sapiens, UniProt P19419 1-428)
T5 sequence: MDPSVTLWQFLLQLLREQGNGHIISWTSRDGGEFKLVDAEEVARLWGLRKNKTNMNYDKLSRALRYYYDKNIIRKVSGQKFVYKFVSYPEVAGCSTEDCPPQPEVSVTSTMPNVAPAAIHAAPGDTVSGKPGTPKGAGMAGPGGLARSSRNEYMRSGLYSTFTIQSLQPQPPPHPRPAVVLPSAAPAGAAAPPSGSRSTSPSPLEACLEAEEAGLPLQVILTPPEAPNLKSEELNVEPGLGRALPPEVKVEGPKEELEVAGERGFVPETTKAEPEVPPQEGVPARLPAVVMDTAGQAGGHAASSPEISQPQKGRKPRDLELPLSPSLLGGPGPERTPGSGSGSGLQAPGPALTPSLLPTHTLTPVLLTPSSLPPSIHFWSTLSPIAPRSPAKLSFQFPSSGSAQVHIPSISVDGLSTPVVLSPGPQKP
Procedure, shortened: as §1

[8] = molecular target: SPIB (Homo sapiens, UniProt Q01892 1-262)
Procedure, shortened: as §1

[9] = molecular target: T6, SPIC (Homo sapiens, UniProt Q8N5J4 1-248)
T6 sequence: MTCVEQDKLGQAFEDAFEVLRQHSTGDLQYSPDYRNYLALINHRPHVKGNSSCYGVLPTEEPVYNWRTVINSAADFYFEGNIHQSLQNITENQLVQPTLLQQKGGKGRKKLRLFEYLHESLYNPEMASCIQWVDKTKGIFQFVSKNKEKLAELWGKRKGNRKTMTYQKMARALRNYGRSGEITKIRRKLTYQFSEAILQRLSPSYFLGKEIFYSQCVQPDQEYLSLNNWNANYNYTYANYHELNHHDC
Procedure, shortened: as §1

[10] = molecular target: ELF4 (Homo sapiens, UniProt Q99607 1-663)
Procedure, shortened: as §1

[11] = molecular target: T7, ELK4 (Homo sapiens, UniProt P28324-2 1-405)
T7 sequence: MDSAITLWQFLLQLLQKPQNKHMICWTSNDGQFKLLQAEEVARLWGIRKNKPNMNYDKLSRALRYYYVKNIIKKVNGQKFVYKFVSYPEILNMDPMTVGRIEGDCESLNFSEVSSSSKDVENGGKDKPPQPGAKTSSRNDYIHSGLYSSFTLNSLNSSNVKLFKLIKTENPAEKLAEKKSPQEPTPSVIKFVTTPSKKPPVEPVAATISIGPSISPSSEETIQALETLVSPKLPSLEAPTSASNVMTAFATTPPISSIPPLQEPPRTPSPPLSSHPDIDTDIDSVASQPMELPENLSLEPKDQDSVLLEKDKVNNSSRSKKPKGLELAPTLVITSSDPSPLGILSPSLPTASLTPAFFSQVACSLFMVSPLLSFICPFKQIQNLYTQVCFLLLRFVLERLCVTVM
Procedure, shortened: as §1

[12] = molecular target: T8, ELF3 (Homo sapiens, UniProt P78545 1-371)
T8 sequence: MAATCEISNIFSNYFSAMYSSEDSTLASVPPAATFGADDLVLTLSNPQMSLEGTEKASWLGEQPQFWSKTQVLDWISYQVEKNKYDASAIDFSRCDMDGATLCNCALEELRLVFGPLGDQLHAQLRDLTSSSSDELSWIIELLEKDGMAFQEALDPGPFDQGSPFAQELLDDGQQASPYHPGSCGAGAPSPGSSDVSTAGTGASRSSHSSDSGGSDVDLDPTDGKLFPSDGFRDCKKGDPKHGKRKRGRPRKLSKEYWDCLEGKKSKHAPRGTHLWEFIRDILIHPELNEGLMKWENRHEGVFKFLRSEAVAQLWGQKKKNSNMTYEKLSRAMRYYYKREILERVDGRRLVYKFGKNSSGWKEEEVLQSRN
Procedure, shortened: as §1

[13] = molecular target: T9, ETV3L (Homo sapiens, UniProt Q6ZN32 1-361)
T9 sequence: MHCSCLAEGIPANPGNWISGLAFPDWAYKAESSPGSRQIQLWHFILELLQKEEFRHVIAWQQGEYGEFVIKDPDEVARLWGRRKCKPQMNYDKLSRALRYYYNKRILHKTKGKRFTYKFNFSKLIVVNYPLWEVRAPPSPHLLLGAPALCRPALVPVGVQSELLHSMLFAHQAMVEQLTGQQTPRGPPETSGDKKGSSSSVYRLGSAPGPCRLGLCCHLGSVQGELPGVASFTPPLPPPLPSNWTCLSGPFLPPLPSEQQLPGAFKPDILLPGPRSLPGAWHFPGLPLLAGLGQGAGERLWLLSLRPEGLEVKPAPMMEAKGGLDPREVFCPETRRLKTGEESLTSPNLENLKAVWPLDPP
Procedure, shortened: as §1

[14] = molecular target: T10, ETV7 (Homo sapiens, UniProt Q9Y603 1-341)
T10 sequence: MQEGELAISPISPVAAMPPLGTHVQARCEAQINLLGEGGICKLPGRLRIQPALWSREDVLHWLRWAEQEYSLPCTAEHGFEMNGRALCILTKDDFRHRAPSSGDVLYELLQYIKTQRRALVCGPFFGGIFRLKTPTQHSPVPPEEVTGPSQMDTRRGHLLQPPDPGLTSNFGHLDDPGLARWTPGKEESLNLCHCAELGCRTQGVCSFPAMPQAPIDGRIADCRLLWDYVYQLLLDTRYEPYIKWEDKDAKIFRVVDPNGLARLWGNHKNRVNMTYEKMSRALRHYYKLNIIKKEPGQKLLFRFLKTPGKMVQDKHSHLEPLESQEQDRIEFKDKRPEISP
Procedure, shortened: as §1

[15] = molecular target: T11, ETV3 (Homo sapiens, UniProt P41162-2 1-143)
T11 sequence: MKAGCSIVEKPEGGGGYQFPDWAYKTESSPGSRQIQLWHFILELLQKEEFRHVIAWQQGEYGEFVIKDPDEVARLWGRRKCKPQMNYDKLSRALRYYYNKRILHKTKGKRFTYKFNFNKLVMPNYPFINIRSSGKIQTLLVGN
Procedure, shortened: as §1

ETV5, sequence (P41161 whole entry): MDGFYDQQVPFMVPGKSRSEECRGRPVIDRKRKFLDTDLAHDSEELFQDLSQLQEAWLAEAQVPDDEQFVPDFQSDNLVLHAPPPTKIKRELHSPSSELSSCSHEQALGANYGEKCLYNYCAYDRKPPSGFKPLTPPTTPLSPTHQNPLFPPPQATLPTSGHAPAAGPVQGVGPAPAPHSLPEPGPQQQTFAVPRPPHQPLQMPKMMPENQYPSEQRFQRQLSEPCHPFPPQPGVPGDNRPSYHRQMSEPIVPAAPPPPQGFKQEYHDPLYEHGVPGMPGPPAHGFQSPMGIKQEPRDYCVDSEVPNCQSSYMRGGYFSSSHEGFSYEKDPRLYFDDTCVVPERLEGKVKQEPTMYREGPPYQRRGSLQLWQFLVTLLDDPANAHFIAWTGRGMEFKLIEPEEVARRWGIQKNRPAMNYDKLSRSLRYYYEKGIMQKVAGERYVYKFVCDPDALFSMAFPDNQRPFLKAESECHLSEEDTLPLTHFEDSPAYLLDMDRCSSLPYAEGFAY
ELF4, sequence (Q99607 whole entry): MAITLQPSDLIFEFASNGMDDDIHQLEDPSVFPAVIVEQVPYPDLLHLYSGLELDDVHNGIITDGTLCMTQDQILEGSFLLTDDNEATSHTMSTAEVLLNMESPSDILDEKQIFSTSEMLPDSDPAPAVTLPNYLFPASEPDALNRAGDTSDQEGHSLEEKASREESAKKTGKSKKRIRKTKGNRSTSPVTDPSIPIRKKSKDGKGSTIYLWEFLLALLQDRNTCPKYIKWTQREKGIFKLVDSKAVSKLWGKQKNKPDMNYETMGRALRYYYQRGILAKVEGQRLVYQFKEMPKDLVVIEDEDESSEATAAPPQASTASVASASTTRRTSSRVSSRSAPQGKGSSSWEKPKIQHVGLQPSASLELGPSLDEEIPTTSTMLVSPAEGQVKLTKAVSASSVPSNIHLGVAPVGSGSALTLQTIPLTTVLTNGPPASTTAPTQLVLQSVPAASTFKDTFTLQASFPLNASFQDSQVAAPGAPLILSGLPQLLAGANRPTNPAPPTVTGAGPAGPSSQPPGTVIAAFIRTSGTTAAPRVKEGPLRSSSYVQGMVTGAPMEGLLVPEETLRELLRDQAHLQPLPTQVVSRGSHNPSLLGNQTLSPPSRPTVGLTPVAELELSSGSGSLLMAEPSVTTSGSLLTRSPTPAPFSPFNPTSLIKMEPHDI
SPIB, sequence (Q01892 whole entry): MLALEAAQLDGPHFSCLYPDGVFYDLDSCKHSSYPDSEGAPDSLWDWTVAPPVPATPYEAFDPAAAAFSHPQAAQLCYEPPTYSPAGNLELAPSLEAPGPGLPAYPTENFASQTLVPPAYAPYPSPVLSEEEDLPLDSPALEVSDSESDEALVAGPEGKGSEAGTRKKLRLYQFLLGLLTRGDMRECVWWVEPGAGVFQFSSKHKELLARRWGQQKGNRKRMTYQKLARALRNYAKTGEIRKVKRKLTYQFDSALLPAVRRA
ETV1, sequence (P50549 whole entry): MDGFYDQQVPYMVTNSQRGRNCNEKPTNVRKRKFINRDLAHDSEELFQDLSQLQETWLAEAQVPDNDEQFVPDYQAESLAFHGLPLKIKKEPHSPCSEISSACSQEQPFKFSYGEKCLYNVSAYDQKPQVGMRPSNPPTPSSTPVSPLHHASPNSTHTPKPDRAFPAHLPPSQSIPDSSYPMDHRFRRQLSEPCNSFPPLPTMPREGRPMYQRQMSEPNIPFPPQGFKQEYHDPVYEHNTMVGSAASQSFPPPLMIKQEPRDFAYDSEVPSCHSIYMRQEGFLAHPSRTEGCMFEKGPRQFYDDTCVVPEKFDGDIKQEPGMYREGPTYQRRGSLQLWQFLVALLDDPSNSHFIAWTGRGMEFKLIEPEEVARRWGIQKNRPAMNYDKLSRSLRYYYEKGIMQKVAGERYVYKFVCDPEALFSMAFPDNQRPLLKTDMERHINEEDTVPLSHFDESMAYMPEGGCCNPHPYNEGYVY

In the case of AGCTCG, the binding signal [1] is reported as 1.04 fold enrichment (6-mer frequency, TF over GST control), the binding signal [2] is reported as 1.04 fold enrichment (6-mer frequency, TF over GST control) and the binding signal [3] is reported as 1.04 fold enrichment (6-mer frequency, TF over GST control). For the same sequence, the binding signal [4] was 1.01 fold enrichment (6-mer frequency, TF over GST control), the binding signal [5] was 1.08 fold enrichment (6-mer frequency, TF over GST control) and the binding signal [6] was 1.01 fold enrichment (6-mer frequency, TF over GST control).

CGCGCG was tested, and the binding signal [7] was 1.07 fold enrichment (6-mer frequency, TF over GST control), the binding signal [1] was 1.05 fold enrichment (6-mer frequency, TF over GST control) and the binding signal [8] was 1.11 fold enrichment (6-mer frequency, TF over GST control). For the same sequence, the binding signal [2] was 1.04 fold enrichment (6-mer frequency, TF over GST control), the binding signal [3] was 1.01 fold enrichment (6-mer frequency, TF over GST control) and the binding signal [9] was 1.14 fold enrichment (6-mer frequency, TF over GST control). For the same sequence, the binding signal [10] was 1 fold enrichment (6-mer frequency, TF over GST control), the binding signal [11] was 1.14 fold enrichment (6-mer frequency, TF over GST control) and the binding signal [12] was 1.06 fold enrichment (6-mer frequency, TF over GST control). For the same sequence, the binding signal [13] was 1.07 fold enrichment (6-mer frequency, TF over GST control), the binding signal [14] was 1.03 fold enrichment (6-mer frequency, TF over GST control) and the binding signal [15] was 1.1 fold enrichment (6-mer frequency, TF over GST control).
